Data as given in the supplement of paper PMC13380429.
Unmarked numbers belong to inactive results.

Tested on: Vero E6 infected with SARS-CoV-2
Test: inhibition of SARS-CoV-2 cytopathic effect; higher = more antiviral protection, active = above 15
Settings: 48 h

| Structure (SMILES) | inhibition of SARS-CoV-2 cytopathic effect (1 nM) | inhibition of SARS-CoV-2 cytopathic effect (8.33 nM) | inhibition of SARS-CoV-2 cytopathic effect (100 nM) | inhibition of SARS-CoV-2 cytopathic effect (833.33 nM) | inhibition of SARS-CoV-2 cytopathic effect (10000 nM) |
| --- | --- | --- | --- | --- | --- |
| CN1CCN(C2CCN(C(=O)Nc3cc(Oc4ccc(NC(=O)C5(C(=O)Nc6ccc(F)cc6)CC5)c(F)c4)ccn3)CC2)CC1 [golvatinib] | 0.88% | 0.74% | 2.78% | 5.87% | 40.8% (active) |
| C=CCN1CCc2nc(N)sc2CC1 [talipexole] | -0.94% | 1.41% | 0.94% | -0.07% | -2.07% |
| O[C@@](Cc1nc(CC2(C(F)(F)F)CC2)c[nH]1)(c1ccc(-n2cccn2)cc1)C(F)(F)F | 0.23% | -0.02% | 0.57% | -0.43% | -2.55% |
| CC(C)(C)c1cc(C(C)(C)C)c2c(c1)C(O)(C(F)(F)F)C(=O)O2 (racemic) | 5.52% | 2.66% | 4.61% | -0.2% | -1.15% |
| CC(=O)NCCc1c[nH]c2ccccc12 [N-acetyltryptamine] | 0.9% | 2.35% | 2.28% | -0.38% | 2.53% |
| CC[C@H]1OC(=O)[C@H](C)[C@@H](O[C@H]2C[C@@](C)(OC)[C@@H](O)[C@H](C)O2)[C@H](C)[C@@H](O[C@@H]2O[C@H](C)C[C@H](N(C)C)[C@H]2O)[C@](C)(O)C[C@@H](C)C(=O)[C@H](C)[C@@H](O)[C@]1(C)O [erythromycin] | -0.74% | -0.54% | -1.16% | 2.65% | 1.91% |
| CNC(=O)c1ccc2cc([C@@]3(O)CCn4cncc43)ccc2c1 [orteronel] | 3.23% | 3.01% | 4.35% | 3.1% | 2.53% |
| O=C(/C=C/c1ccc(CN(CCO)CCc2c[nH]c3ccccc23)cc1)NO [dacinostat] | -2.47% | -2.54% | -6.55% | -21.1% | -23.2% |
| Cc1ccc(CNc2ncnc3ccc(-c4ccc(CO)o4)cc23)o1 | -1.31% | 0.26% | 0.15% | -0.45% | 1.88% |
| N=C(N)c1ccc(/C=C/c2ccc(C(=N)N)cc2O)cc1 [hydroxystilbamidine] | -3.2% | -1.76% | -5.12% | -3.2% | -1.16% |
| CCC/N=C1\S/C(=C\c2ccc(OC[C@H](O)CO)c(Cl)c2)C(=O)N1c1ccccc1C [ponesimod] | -1.82% | -0.6% | -2.77% | -2.51% | -0.58% |
| CCN1CCN(C(=O)Cc2ccc(Nc3ncc(F)c(Nc4ccc(C(=O)Nc5ccccc5Cl)cc4)n3)cc2)CC1 [aurora-a-inhibitor-i] | -0.07% | -0.73% | -0.58% | 0.9% | 4.49% |
| O=C(CC1NCCCC1O)Cn1cnc2cc(Br)c(Cl)cc2c1=O (stereo not given) [halofuginone] | -3.21% | -1.77% | -2.82% | 12.3% | -13.9% |
| CCN(CC)Cc1cc(Nc2ccnc3cc(Cl)ccc23)ccc1O [amodiaquine] | 3.02% | 3.97% | 0.97% | -1.05% | 44.7% (active) |
| Cc1ccc(S(N)(=O)=O)cc1 [para-toluenesulfonamide] | 3.73% | 1.88% | 1.14% | 0.12% | -5.38% |
| C=C(C)[C@H]1CN[C@H](C(=O)O)[C@H]1CC(=O)O [kainic-acid] | -1.66% | 0.99% | 0.37% | -1.94% | -0.79% |
| CCN(Cc1ccncc1)C(=O)C(CO)c1ccccc1 (stereo not given) [tropicamide] | 2.76% | 4.91% | 3.33% | 3.81% | -2.47% |
